Assay results reported in PubChem BioAssay AID778 (Sanford-Burnham Center for Chemical Genomics, 2007).
About 20,000 (21%) of roughly 96,000 compounds were called active. The list is a sample of the results. A number with no mark means an inactive call.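 The calls were made as follows: active = CYP2C19 inhibition above a set limit at 5 µM in the primary screen (cut at about 50% in these data); inactive = the rest.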

biological target: Cytochrome P450 2C19 (Homo sapiens) (UniProt P33261); experiment: blockers of cytochrome P450 2C19 activity – biochemical, luminescence, ADME assay, primary screen (AID 778); details: CYP2C19 Supersomes, luciferin-H EGE luminescence, 30 min; at 5 µM; hits give high values;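 also: plate controls were negative control wells for no effect and 2.5 mM tranylcypromine positive control for full effect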
Sequence (P33261 whole entry, looked up): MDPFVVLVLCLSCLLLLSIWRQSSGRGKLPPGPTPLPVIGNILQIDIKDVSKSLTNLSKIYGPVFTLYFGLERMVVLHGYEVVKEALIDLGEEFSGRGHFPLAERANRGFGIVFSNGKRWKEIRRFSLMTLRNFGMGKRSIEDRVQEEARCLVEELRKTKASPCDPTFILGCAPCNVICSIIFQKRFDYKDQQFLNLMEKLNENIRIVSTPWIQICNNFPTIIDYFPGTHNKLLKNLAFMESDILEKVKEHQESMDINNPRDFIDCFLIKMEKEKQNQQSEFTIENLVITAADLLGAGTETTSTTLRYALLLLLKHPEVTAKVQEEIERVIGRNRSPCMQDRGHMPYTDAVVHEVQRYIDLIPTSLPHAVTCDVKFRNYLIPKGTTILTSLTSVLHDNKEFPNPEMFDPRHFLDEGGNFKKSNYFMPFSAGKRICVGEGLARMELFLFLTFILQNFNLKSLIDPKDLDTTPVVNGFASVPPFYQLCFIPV

Compared with `Cc1cc(C)n(-c2cc(Oc3ccccc3)ncn2)n1`, `O=C(OCc1cn(-c2ccc(Cl)c(Cl)c2)nn1)c1ccccc1Cl` is lower in inhibition: 15.9% for the first, -4.8% for the second.

Compared with `CC(C)=C1SC(N2CCN(c3cccc(C)c3)CC2)=NC1=O`, `Cc1ccc(C)c(N2CCN(C(=O)CCCCn3c(=O)[nH]c4ccccc4c3=O)CC2)c1` is higher in inhibition: 6.5% for the first, 46.3% for the second.

Going from `O=S(=O)(c1cnccc1N1CCN(/N=C/c2ccc(Br)cc2)CC1)N1CCCCC1` to `Cn1c(SCC(=O)OC2CCCCC2)nnc1-c1ccc(S(=O)(=O)N2CCCC2)cc1`, the inhibition rises from -12% to 5.7%.

Compared with `CCn1c(SCC(=O)Nc2nc(C)cs2)nnc1C(C)NC(=O)c1ccccc1` (configuration not stated), `CCCCCCn1c(SCC(=O)c2ccccc2)nc2c1c(=O)[nH]c(=O)n2C` is lower in inhibition: 8.1% for the first, -16.1% for the second.

Compared with `O=C1CC(c2ccccc2)CC(O)=C1C=NCCN1CCOCC1` (configuration not stated), `CCc1ccc(NC(=O)CSc2nc3ccccc3c(=O)n2CCN2CCOCC2)cc1` is higher in inhibition: 0.2% for the first, 34.4% for the second.

First: CCCc1nnc(NC(=O)c2cc(OC)cc(OC)c2)s1
Second: Cc1ccc(OCc2nnc(NC(=O)OCC(C)C)s2)cc1
The inhibition of the first is higher: 32.5% for the first, 5.9% for the second.

Going from `COc1ccc(Cl)cc1S(=O)(=O)Nc1cccc(C(=O)O)c1` to `COc1ccccc1NS(=O)(=O)N(C)C`, the inhibition falls from 13.4% to 4.9%.

Compared with `Cc1ccc(NC(=S)N/N=C2/CCCc3c(C)cc(C)cc32)cc1`, `CC(C)c1ccc(NC(=O)NC2CCCCC2)cc1` is lower in inhibition: -4.5% for the first, -15.2% for the second.

Going from `CCOC(=O)N1CCN(CC(=O)c2ccc3c(c2)CCN3)CC1` to `O=C(O)C1C2C=CC(C2)C1C(=O)N1CCN(CCO)CC1` (configuration not stated), the inhibition falls from 34.1% to 1%.

Going from `CC(C)NC(=O)C(=O)N/N=C/c1ccco1` to `CSc1ncccc1C(=O)OCC(=O)N1CCOCC1`, the inhibition rises from -7% to 3.2%.

Compared with `O=C1c2ccccc2C(=O)N1CCc1nn[nH]n1`, `O=C1c2ccccc2C(=O)N1CCC(c1ccccc1)c1ccco1` (configuration not stated) is higher in inhibition: -6.8% for the first, 22.9% for the second.

Compared with `Cc1cc(Br)ccc1NC(=O)C1CCCO1` (configuration not stated), `CCCCn1c(SCC(=O)NCC2CCCO2)nc2ccc(N3CCOCC3)cc2c1=O` (configuration not stated) is lower in inhibition: 46.4% for the first, 34.3% for the second.

First: CCn1c(O)c(N=NC2=NC(=O)CS2)c2cc(C)ccc21
Second: Cc1cccc(NC(=S)N2CCC(c3nc4ccccc4s3)CC2)c1
The inhibition of the first is higher: 14.8% for the first, 8.3% for the second.

Going from `CC1CC2=C(CC1/C=N/NC(N)=S)C(C)(C)CCC2` (configuration not stated) to `COc1ccc(CCN(Cc2cc3cccc(C)c3[nH]c2=O)C(=O)N2CCCC2)cc1OC`, the inhibition falls from 30.6% to 15.5%.

Compared with `O=C(CSc1nc2cc3c(cc2c(=O)n1CCC1=CCCCC1)OCO3)NCc1ccco1`, `Cn1c(-c2ccc(F)cc2)cnc1SCC(=O)NCc1ccco1` is higher in inhibition: 7.2% for the first, 10.8% for the second.

Compared with `O=C(Cn1c(=O)n(Cc2ccco2)c(=O)c2ccccc21)NCC1CCCO1` (configuration not stated), `O=C(CSc1nnc(-c2c[nH]c3ccccc23)o1)c1ccccc1` is higher in inhibition: 7.3% for the first, 16.6% for the second.

First: COc1ccc(C(=O)Nc2c(N)nc(SCC(=O)N3CCC(C)CC3)[nH]c2=O)cc1OC
Second: CCC(c1nnnn1C1CCCC1)N(Cc1cccs1)Cc1cc2cccc(C)c2[nH]c1=O (configuration not stated)
The inhibition of the first is lower: -6.9% for the first, 45.9% for the second.

First: CC(=O)Nc1ccc(C(=O)CSc2nnc(Cc3ccccc3)o2)cc1
Second: CCCCCN(C(=O)NC(=O)Nc1ccccc1OC)S(C)(=O)=O
The inhibition of the first is lower: 16.6% for the first, 39.3% for the second.

First: CC1CCc2sc3nc(N4CCN(CCO)CC4)n4ncnc4c3c2C1 (configuration not stated)
Second: Cc1cccc2cc(CN(Cc3ccc4c(c3)OCO4)Cc3nnnn3C3CCCC3)c(=O)[nH]c12
The inhibition of the first is higher: 37.2% for the first, 33.8% for the second.

Compared with `CC(=O)N=c1ncn(CC(COC(C)=O)OC(C)=O)c2nc[nH]c12` (configuration not stated), `CCCN(Cc1cc2cccc(C)c2[nH]c1=O)S(C)(=O)=O` is higher in inhibition: 4.1% for the first, 23% for the second.

With `CNS(=O)(=O)c1cnccc1N1CCN(c2cccc(C)c2)CC1` the inhibition was 78.6% (active).
For `COc1ccc(OC)c(S(=O)(=O)Nc2ccccc2F)c1`, the inhibition was 85.9% (active).
`Cc1ccc(NC(=S)NC2CCCC2)cc1` was tested, and the inhibition was 54.5% (active).
For `Nc1ccc(SCCN2C(=O)c3ccccc3C2=O)cc1`, the inhibition was 94.6% (active).
With `O=C(CCn1c(SCC(=O)c2ccccc2)nc2ccccc2c1=O)NCc1ccc(F)cc1` the inhibition was 60.5% (active).
For `O=C(CCCn1c(SCC(=O)c2ccc(F)cc2)nc2ccccc2c1=O)NCc1ccco1`, the inhibition was 70% (active).
With `O=C(CCCn1c(SCC(=O)c2ccccc2)nc2ccccc2c1=O)NCC1CCCO1` (configuration not stated) the inhibition was 58.1% (active).
`CC(C)C[C@@H](N)c1nnc(SCC(=O)c2ccc(Cl)cc2)o1` was tested, and the inhibition was 90.5% (active).
With `CCOc1ncccc1C(=O)OCc1cn2cc(Cl)ccc2n1` the inhibition was 62.6% (active).
`CCN(CC)S(=O)(=O)c1ccc2c3c(cccc13)C(=O)S2` was tested, and the inhibition was 81.1% (active).
In the case of `Cc1cccc2cc(CN(Cc3nnnn3Cc3ccccc3)C3CCCC3)c(=O)[nH]c12`, the inhibition is reported as 94.6% (active).
`Cc1cccc2cc(CN(Cc3cccs3)C(c3nnnn3C3CCCC3)C(C)C)c(=O)[nH]c12` (configuration not stated) was tested, and the inhibition was 73.4% (active).
